# Where “and” joins values, the source holds several entries; their conditions need not be identical. Identical values can stand only once. This is part of a sample that, as a whole, favours compounds with a hit. Of some 79,000 tested, about 15% had one in any assay. Unmarked numbers belong to inactive results. Calls of active or inactive are those of the source. Rule as the data show it: active = growth inhibition above about 70%; inactive = the rest.
# Tests used:
# [1] = NCI Yeast Anticancer Drug Screen. Data for the rad50 strain (AID 155);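 also: 0% = growth of vehicle-only cultures of the same strain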; conditions: S. cerevisiae rad50 strain growth inhibition, stronger effect = higher value
# How it was run: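 Yeast carrying a defined DNA repair defect were exposed to test compounds, and growth was compared with vehicle-treated controls to give percent inhibition.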
# [2] = NCI Yeast Anticancer Drug Screen. Data for the mec2-1 strain (AID 157); conditions: S. cerevisiae mec2-1 strain, stronger effect = higher value
# How it was run: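 Yeast mec2-1 mutant treated with compound. Readout: growth inhibition vs vehicle controls.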
# [3] = NCI Yeast Anticancer Drug Screen. Data for the sgs1 mgt1 strain (AID 161);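 also: 0% = growth of cultures given vehicle only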; conditions: S. cerevisiae sgs1 mgt1 strain, stronger effect = higher value
# How it was run: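 Inhibition of yeast growth, normalised to vehicle-treated controls, is reported for a strain bearing genetic alterations in DNA damage repair.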
# [4] = NCI Yeast Anticancer Drug Screen. Data for the cln2 rad14 strain (AID 165);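 also: 0% = growth equal to vehicle treated cultures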; conditions: S. cerevisiae cln2 rad14 strain, stronger effect = higher value
# How it was run: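 cln2 rad14 yeast strain; compound exposure; growth inhibition read vs vehicle controls.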
# [5] = NCI Yeast Anticancer Drug Screen. Data for the bub3 strain (AID 167); conditions: S. cerevisiae bub3 mutant strain, stronger effect = higher value
# How it was run: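 Compounds were applied to a genetically altered yeast strain carrying a cell-cycle control defect. Growth inhibition was scored against vehicle-treated controls.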
# [6] = NCI Yeast Anticancer Drug Screen. Data for the mlh1 rad18 strain (AID 175); conditions: S. cerevisiae mlh1 rad18 strain growth inhibition, stronger effect = higher value
# How it was run: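 Yeast w/ defined DNA-repair lesions; compound exposure; growth vs vehicle controls → % inhibition.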
# [7] = at 5.0 µM (retest, dose inferred, filed as 0.5)
# [8] = at 50.0 µM (retest, dose inferred, filed as 5.0)
Structure (SMILES),"growth inhibition [1, 7]","growth inhibition [1, 8]",growth inhibition ([1]; at 50.0 µM),"growth inhibition [2, 7]","growth inhibition [2, 8]",growth inhibition ([2]; at 50.0 µM),"growth inhibition [3, 7]","growth inhibition [3, 8]",growth inhibition ([3]; at 50.0 µM),"growth inhibition [4, 7]","growth inhibition [4, 8]",growth inhibition ([4]; at 50.0 µM),"growth inhibition [5, 7]","growth inhibition [5, 8]",growth inhibition ([5]; at 50.0 µM),"growth inhibition [6, 7]","growth inhibition [6, 8]",growth inhibition ([6]; at 50.0 µM)
COC1=CC2=CCC3C(CCC4(C)C3CCC4(C)OC(C)=O)C2(C)CC1 (configuration not stated),-2%,66%,51.4%,2%,43%,36.5%,0%,82% (active),56.4%,0%,35%,30.6%,-12%,24%,76.6% (active),-2%,76% (active),55.5%
S=P(Nc1ccccc1)(Nc1ccccc1)Oc1ccccc1,2%,98% (active),99% (active),-4%,98% (active),99% (active),-4%,98% (active),99.2% (active),-4%,97% (active),98.7% (active),9%,97% (active),98.7% (active),7%,97% (active),97.5% (active)
CC(=O)OCC12CCC(C)=CC1OC1C3(O)N=C(C)OC3C2(C)C12CO2 (configuration not stated),35%,78% (active),32.2%,28%,55%,69%,46%,76% (active),41%,38%,64%,56.3%,18%,69%,41.9%,46%,75% (active),18.4%
O=[N+]([O-])c1ccc([Se]CCBr)c([N+](=O)[O-])c1,5%,36%,38.4%,1%,23%,41%,5%,95% (active),18.2%,2%,88% (active),15.8%,-2%,90% (active),30.2%,10%,96% (active),19.8%
COC1CC2C(C[CH]1[Hg][Cl])C2(Cl)Cl (configuration not stated),99% (active),99% (active),99.5% (active),100% (active),100% (active),99.6% (active),100% (active),99% (active),99.5% (active),99% (active),99% (active),99.2% (active),99% (active),99% (active),98% (active),99% (active),99% (active),99.5% (active)
CC(C)=[CH][Sb]([Br])([CH]=C(C)C)([CH]=C(C)C)[CH]=C(C)C,-1%,11%,50.8%,-4%,17%,33.7%,-4%,14%,18.9%,-8%,3%,-17.4%,11%,13%,30.7%,-7%,12%,24.4%
Sc1ccc(Cl)cc1,3%,51%,9.5% and 52.4%,2%,37%,10.7% and 32.1%,5%,34%,13.4% and 26.1%,-1%,38%,-45% and 14.8%,0%,59%,-33% and 62.4%,9%,64%,13.9% and 31.5%
O=C(c1ccccc1)C1CCCN(CCc2ccccc2)C1 (configuration not stated),54%,64%,57.3%,31%,70% (active),55.7%,54%,63%,73.3% (active),48%,62%,82% (active),43%,56%,84.2% (active),56%,67%,67.7%
c1cc[c]([Sn]([c]2ccccc2)([c]2ccccc2)[c]2ccccc2)cc1,-2%,-3%,60.2%,-3%,1%,53.4%,0%,-2%,86.5% (active),-1%,-4%,-20.4%,2%,2%,46%,1%,-4%,81.9% (active)

# — PubChem BioAssay (NCI)
